Most compounds without a hit are left out; they make up all but 4.7% or so of the library.
tim10-1 inh – growth inhibitors of tim10-1 mutant yeast, primary screen, luminescence, uHTS; S. cerevisiae tim10-1 ts strain growth, BacTiter-Glo, 24 h; inhibition, % at 20 µM; 330,000 compounds, 2.2% hits; AID 463190, 2010;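 active = inhibition of at least 40%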;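 also: mutant grown at 25 °C; 0% = DMSO wells with yeast and 100% = wells holding no yeast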
PfHsp90 set2 – growth inhibition of PfHsp90-expressing yeast, primary screen, antimalarial PfHsp90 inhibitor project, S. cerevisiae, BacTiter-Glo luminescence, single point, set 2. BacTiter-Glo ATP, 48 h; yeast lacking PDR1 and PDR3 efflux regulators. 310,000 compounds, 0.32% hits. inhibition, % at 9.4 µM;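 active = every replicate shows inhibition above about 80%, whatever the replicate mean, limit read from the data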;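 also: 0% = DMSO neutral controls and 100% = 20 µM radicicol positive controls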
TIM10 inh – growth inhibitors of isogenic TIM10 control yeast, primary screen, counter-screen for tim10-1 yeast inhibitor project, luminescence, uHTS. S. cerevisiae TIM10 strain growth, BacTiter-Glo luminescence, 24 h. inhibition, % at 10 µM. 330,000 compounds, 1.4% hits. AID 463195, 2010;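 active = inhibition of 40% or more at the single tested concentration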;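 also: wild-type TIM10 isogenic control strain grown at permissive 25 °C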
SKKanGAS inh – S. pyogenes SKKanGAS growth inhibitors in kanamycin, primary screen, streptokinase expression inhibitor project, SKKanGAS strain, BacTiter-Glo luminescence; 6 h; inhibition, % at 7.5 µM; 300,000 compounds, 1.3% hits;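 active = mean replicate score, as percent of positive control median, at least 50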;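 also: strain carries kanamycin resistance gene driven by streptokinase promoter and grows in 40 µg/ml kanamycin; loss of luminescence reflects streptokinase promoter inhibition or plain growth inhibition; 0% = median of DMSO wells and 100% = positive control at its reference dose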
tim23-1 inh – growth inhibitors of tim23-1 mutant yeast, primary screen, luminescence, uHTS; 330,000 compounds, 1.3% hits; inhibition, % at 20 µM; S. cerevisiae tim23-1 growth, BacTiter-Glo luminescence, 24 h; AID 463212, 2010;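 active = growth inhibition of the mutant yeast at or above 50%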;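 also: temperature-sensitive mutant grown at 25 °C; plate controls were DMSO-treated mutant yeast for no effect and medium wells lacking yeast for full effect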
EBI2 antag – EBI2 receptor antagonists, beta-arrestin recruitment, primary screen, cell-based, luminescence, 7a,25-OHC stimulation, uHTS; G-protein coupled receptor 183 (Homo sapiens), P32249; 360,000 compounds, 0.81% hits; AID 651636, 2012; inhibition, % at 5 µM; 7a,25-OHC stimulated; in the data active = inhibition above about 38%;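 also: enzyme fragment complementation signal reports receptor beta-arrestin coupling in cells; 0% = agonist plus DMSO wells and 100% = wells without agonist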
Target sequence (P32249 whole entry, looked up, the tested form may be a part): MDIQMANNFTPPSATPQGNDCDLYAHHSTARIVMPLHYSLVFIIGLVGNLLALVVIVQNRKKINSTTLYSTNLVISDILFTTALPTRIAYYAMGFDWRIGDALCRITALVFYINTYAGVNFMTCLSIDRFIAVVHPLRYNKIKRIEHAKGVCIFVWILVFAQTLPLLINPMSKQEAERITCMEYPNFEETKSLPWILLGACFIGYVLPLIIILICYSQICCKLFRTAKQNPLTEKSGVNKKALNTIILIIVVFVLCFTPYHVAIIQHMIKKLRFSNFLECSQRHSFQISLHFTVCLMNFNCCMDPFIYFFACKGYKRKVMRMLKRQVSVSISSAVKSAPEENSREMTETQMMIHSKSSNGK
tim10-1 conf – growth inhibitors of tim10-1 mutant yeast, confirmation, single concentration, luminescence, S. cerevisiae; S. cerevisiae tim10-1 ts strain growth, BacTiter-Glo, 24 h; 7,400 compounds, 56% hits; inhibition, % at 20 µM; shares compounds with tim10-1 inh;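 active = inhibition of yeast growth at or above a set limit in either of two repeat tests at 20 µM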;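 also: tim10-1 mutant grown at permissive 25 °C to find synthetic lethal compounds; 0% = DMSO yeast wells and 100% = medium wells without yeast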
tim10 confirm – growth inhibitors of wild-type TIM10 yeast, confirmation, counter-screen for tim10-1 synthetic lethality project, single concentration, luminescence, S. cerevisiae; S. cerevisiae tim10 strain growth, BacTiter-Glo luminescence, 24 h; inhibition, % at 10 µM; 4,600 compounds, 63% hits; shares compounds with TIM10 inh;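 active = inhibition of yeast growth at or above a set limit in either of two replicates at 10 µM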;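 also: this counterscreen used the strain with wild-type TIM10; 0% = yeast with DMSO and 100% = medium wells lacking yeast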
Starred values were filed as active, the others as inactive; x = no result given.

SMILES	tim10-1 inh	PfHsp90 set2	TIM10 inh	SKKanGAS inh	tim23-1 inh	EBI2 antag	tim10-1 conf	tim10 confirm
CC(C)(C)n1nnnc1C(c1cccs1)N(Cc1ccccc1)Cc1ccco1 (centres undefined)	25.1	-29.9	4.1	-13.9	37.9	27.4	x	x
C=CCn1c(SCC(=O)NNC(=S)Nc2ccccc2)nnc1-c1ccccc1	11.7	7.4	-10.0	-10.3	9.4	-5.7	x	x
CC1(C)CC(=O)C2=C(C1)NC(=O)CC2	x	x	x	x	x	-2.1	x	x
C=CCn1c(SCc2cc(=O)n3ccsc3n2)nc2scc(C3CC3)c2c1=O	39.0	44.0	13.3	8.8	31.1	11.2	x	x
CCSc1nnc(-c2ccc(S(=O)(=O)NCc3cccs3)cc2)o1	45.0*	x	45.2*	x	46.5	0.5	50.1*	30.2*
CC(=O)c1ccc(-c2ccccc2[C@H]2[C@H]3C=CC[C@@H](C)[C@@H]3C(=O)N2Cc2ccccc2)cc1	45.0*	x	42.9*	23.8	38.2	x	30.3*	28.4
COc1ccccc1C(=O)Nc1ccc(S(=O)(=O)N2CCCCC2c2cccnc2)cc1 (centres undefined)	63.5*	-40.5	63.1*	-0.8	37.8	11.2	70.5*	78.3*
COc1ccccc1/C=C/C(=O)c1cc(Br)ccc1OC(=O)c1ccco1	50.3*	-52.8	41.6*	3.0	48.9	28.7	42.0*	0.7
O=C(N1CCN=C1SCc1cccnc1)C12CC3CC(CC(C3)C1)C2	45.0*	13.5	44.9*	2.6	45.4	0.3	40.1*	47.4*
O=C(NC(=S)Nc1ccccc1N1CCCCC1)c1ccccc1	47.9*	-10.8	59.9*	15.6	49.0	-16.9	44.5*	47.0*
S=c1[nH]nc(-c2ccc(Br)cc2)n1Cc1ccccc1	42.4*	-15.9	46.4*	0.1	19.3	1.5	25.4	45.0*
Cc1[nH]n(-c2ccc([N+](=O)[O-])cc2)c(=O)c1C=NCCN1CCN(C(=O)c2ccc(F)cc2)CC1	35.5	-18.1	15.4	22.3	30.4	-13.1	x	x
CC(NC(=O)c1ccco1)C(=O)OC(C)C(=O)NCc1ccccc1 (centres undefined)	6.9	-5.3	-4.7	0.0	19.8	-0.8	x	x
O=C(Nc1ccc(Cl)c(Cl)c1)OCc1cccnc1	49.6*	-36.2	43.9*	42.6	5.6	-3.0	47.2*	30.5*
NC(=O)/C=C\C(=O)Nc1cccc(C(F)(F)F)c1	60.6*	97.2*	55.8*	-15.6	31.4	-5.1	54.9*	66.2*
O=C(ON=C1CCN(S(=O)(=O)c2ccccc2)CC1)c1cccc(Cl)c1	66.5*	x	46.8*	-1.8	45.3	-5.1	67.0*	55.0*
O=C(Nc1ccc(OC(F)F)cc1)Nc1cccc(C(F)(F)F)c1	57.2*	16.9	63.3*	59.5*	43.5	3.3	51.4*	52.3*
CCOC(=O)N1CCN(CC(=O)Nc2nnc(C(F)(F)F)s2)CC1	4.5	4.3	-2.7	-2.2	16.1	-0.6	x	x
O=C(NC(=S)Nc1ccccc1N1CCCC1)c1cccc(F)c1	52.0*	-13.3	52.1*	-5.3	31.5	-9.9	28.8	48.3*
O=C(CCN1C(=O)/C(=C/c2ccccc2Cl)SC1=S)NNC(=O)c1cccnc1	-0.6	-14.9	1.6	7.5	25.4	3.5	x	x
Cn1nc(C(=O)N2CCN(C(c3ccccc3)c3ccccc3)CC2)c2ccccc2c1=O	-23.6	-21.1	-7.0	-0.5	17.0	8.7	x	x
CCOc1ccc(Nc2cc(C)nc(-n3nc(C)cc3C)n2)cc1	44.3*	-1.1	42.2*	87.1*	18.0	1.7	0.8	7.4
COc1ccccc1NCC(O)Cn1c2ccccc2c2ccccc21 (centres undefined)	52.2*	-50.4	42.5*	-12.3	-23.5	10.4	29.2	40.5*
CCc1ccc(OCC(=O)O/N=C(\N)Cc2ccc([N+](=O)[O-])cc2)cc1	57.1*	-25.9	59.7*	-5.8	47.5	-7.5	72.8*	41.2*
O=[N+]([O-])c1cc(/C=N/O)ccc1Sc1ccccc1	-15.1	-63.3	-60.1	-2.4	-11.1	-10.0	x	x
SMILES	tim10-1 inh	PfHsp90 set2	TIM10 inh	SKKanGAS inh	tim23-1 inh	EBI2 antag	tim10-1 conf	tim10 confirm
CC(C)C[C@H]1CN=C(Nc2ccccc2)N1CC1CCC(C(C)(C)C)CC1 (some centres undefined)	43.0*	-0.8	41.5*	x	49.7	-4.1	31.9*	42.2*
CC(=O)Nc1ccccc1C(=O)C(=O)Nc1ccc(F)c(Cl)c1	15.9	-11.8	13.7	-2.7	26.7	2.0	x	x
COc1ccccc1NS(=O)(=O)c1ccc2oc(=O)ccc2c1	42.8*	-43.3	46.5*	0.4	30.0	9.2	20.7	44.4*
Nc1cc(C(=O)OCC(=O)NNC(=O)c2cccs2)ccc1Cl	-28.6	24.3	-3.8	-15.0	-1.7	-17.7	x	x
CCCCC(=O)N(C)c1c(C)nc2ccc(C(=O)N(C)CCN(C)C)cn12	x	x	x	x	x	0.9	x	x
CC(C)(C)c1ccc(-c2cc(-c3ccccc3O)[nH]n2)cc1	49.2*	20.5	40.9*	104.2*	43.2	21.6	42.1*	21.8
O=C(c1cccc2ccccc12)n1nnc2ccccc21	66.5*	x	58.7*	-1.0	0.0	x	61.1*	72.7*
O=c1cc(N2CCCCC2)c(-c2ccccc2)nn1Cc1ccc(F)cc1	-25.5	-74.4	5.8	16.7	27.9	17.3	x	x
CC1CC(C)CN(C(=O)C(C)N2CCN(S(=O)(=O)c3ccc(Br)s3)CC2)C1 (centres undefined)	10.2	5.2	27.7	x	42.5	-3.3	x	x
Cc1n[nH]c(C)c1S(=O)(=O)N1CCC(C(=O)Nc2cccc(F)c2)CC1	-15.2	8.9	-1.4	-6.1	-3.5	-14.3	x	x

Assay outcomes as filed in PubChem BioAssay.
